Hits are enriched below; roughly 1.9% of the tested compounds scored in any of these assays.
MOR-DOR ag-1: OPRM1-OPRD1 heterodimerization agonism | P35372+P41143 | cells, luminescence | activation, % at 9.3 µM | hit rate 0.3% among 340,000 | AID 504326;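 further: 0% = vehicle-treated cells and 100% = reference agonist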
Target sequence (P35372 whole entry, looked up): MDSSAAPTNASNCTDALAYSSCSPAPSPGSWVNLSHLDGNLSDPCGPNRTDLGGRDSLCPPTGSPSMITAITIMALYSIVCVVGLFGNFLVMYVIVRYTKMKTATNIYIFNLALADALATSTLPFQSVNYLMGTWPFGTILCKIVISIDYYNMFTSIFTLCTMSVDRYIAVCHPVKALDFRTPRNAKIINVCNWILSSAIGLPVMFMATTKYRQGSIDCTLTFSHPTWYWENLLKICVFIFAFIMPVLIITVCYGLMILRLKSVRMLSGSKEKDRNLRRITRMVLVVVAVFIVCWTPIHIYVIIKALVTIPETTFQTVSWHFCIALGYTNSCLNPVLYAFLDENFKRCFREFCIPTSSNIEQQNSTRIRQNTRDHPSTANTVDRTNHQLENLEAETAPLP
Target sequence (P41143 whole entry, looked up): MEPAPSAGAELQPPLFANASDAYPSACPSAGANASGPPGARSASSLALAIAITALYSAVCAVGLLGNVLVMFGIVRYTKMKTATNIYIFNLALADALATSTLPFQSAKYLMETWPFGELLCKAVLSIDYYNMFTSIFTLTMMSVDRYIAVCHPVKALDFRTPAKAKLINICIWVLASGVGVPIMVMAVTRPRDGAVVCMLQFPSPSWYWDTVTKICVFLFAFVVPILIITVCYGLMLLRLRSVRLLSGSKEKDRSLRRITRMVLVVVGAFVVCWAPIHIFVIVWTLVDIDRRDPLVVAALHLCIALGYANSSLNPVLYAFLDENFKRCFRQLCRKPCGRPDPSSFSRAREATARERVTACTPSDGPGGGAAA
OPRM1-OPRD1 inv: inverse agonist of human OPRM1-OPRD1 heterodimerization. inhibition, % at 9.3 µM. cell-based MOR-DOR heterodimer luminescence, inverse agonism. hit rate 0.21% among 340,000. P35372+P41143; in the data active means inhibition above about 22%, passing the limit was not always enough;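 further: 0% = cells with DMSO and 100% = wells without cells with DMSO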
MsrA act: activators of bovine methionine sulfoxide reductase A; purified bovine MsrA, absorbance read-out; activation, % at 10.6 µM; AID 602163; hit rate 0.3% among 360,000; in the data active means activation above about 7.5%;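 further: 0% = vehicle and 100% = reference activator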
HTR5A inv ctr: inverse agonist of human HTR5A in OPRM1-OPRD1 counter-screen; P47898; HTR5A cell line, luminescence, inverse agonism; inhibition, % at 9.3 µM; hit rate 0.083% among 340,000; in the data active means inhibition mostly above about 23%, no sharp cut-off; inactive means mostly below about 18%;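 further: 0% = cells with DMSO and 100% = no-cell wells with DMSO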
HTR5A ag ctr: HTR5A agonism, opioid heterodimer counter-screen; HTR5A agonist assay, luminescence, cell-based; hit rate 0.61% among 340,000; activation, % at 9.3 µM; P47898; AID 504692; in the data active means activation mostly above about 9.5%, no sharp cut-off; inactive means mostly below about 7.6%;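 further: 0% = cells with vehicle only and 100% = reference agonist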
MsrA inhibitor: inhibitors of bovine MsrA | hit rate 0.75% among 360,000 | purified bovine MsrA, absorbance read-out | inhibition, % at 15.5 µM; in the data active means inhibition above about 4.5%;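 further: 0% = vehicle wells with enzyme and 100% = reference inhibitor wells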
MOR-DOR ag-2: opioid heterodimer agonism, HTR5A counter-screen | activation, % at 9.3 µM | hit rate 13% among 800 | shares compounds with HTR5A ag ctr | U2OS counter-screen cells, complementation luminescence, 3 h
HTR5A ag conf: HTR5A (human) agonism, confirmation; shares compounds with HTR5A ag ctr; activation, % at 9.3 µM; AID 504915; HTR5A agonist cell assay, luminescence; hit rate 17% among 800; in the data active means activation above about 17%;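 further: 0% = cells with vehicle only and 100% = full reference agonist response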
MsrA activ conf: bovine methionine sulfoxide reductase A activation confirmed; shares compounds with MsrA act; AID 602270; purified bovine MsrA, absorbance read-out; activation, % at 10.6 µM; hit rate 12% among 1,000; in the data active means activation above about 4%;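 further: enzyme coupled to thioredoxin and thioredoxin reductase with NADPH; 0% = vehicle wells and 100% = reference activator wells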
MsrA conf: confirmation of bovine MsrA inhibitors. shares compounds with MsrA inhibitor. purified bovine MsrA, absorbance read-out. inhibition, % at 15.5 µM. hit rate 41% among 2,300. AID 651822; in the data active means inhibition above about 4.5%;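 further: coupled to thioredoxin reductase with NADPH and selenocystamine and DMSO as substrate; 0% = vehicle only and 100% = full effect of reference inhibitor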
Numbers without * were called inactive; x = no result given. Unless noted, no stated cut-off is given here; in the data, active means activation above about 18%; inactive means the rest.

SMILES	MOR-DOR ag-1	OPRM1-OPRD1 inv	MsrA act	HTR5A inv ctr	HTR5A ag ctr	MsrA inhibitor	MsrA conf	others
N/C(=N\[N+](=O)[O-])N/N=C/c1ccc(O)cc1	0	-2	-7	13	-4	5.3*	4
CCOP(=O)(OCC)OCC	0	2	-8	4	-1	1	x
Cc1cccc2nc(-c3ccccc3)c(-c3ccc(CN4CCC(n5c(=O)[nH]c6cc(Cl)ccc65)CC4)cc3)nc12	x	x	x	x	x	3	x
O=C(NCCN1CCC2(CC1)C(=O)NCN2c1ccccc1)c1cc(C(F)(F)F)ccc1C(F)(F)F	x	x	x	x	x	-1	x
C[C@@H]1CN([C@H](C)CO)C(=O)CCCn2nncc2CO[C@@H]1CN(C)C(=O)Oc1ccc2ccccc2c1	x	x	3	x	x	0	x
O=c1[nH]c(=S)n(Cc2ccc(F)cc2)c(O)c1C=NCC1CCCO1 (stereo not drawn)	-3	17	-4	-6	2	5.7*	3
Nc1c(Br)cc2c3c(cccc13)-c1ccccc1-2	x	x	x	x	x	0	x
COC(=O)C1C(OC(=O)c2ccccc2)CC2CCC1[N+]2(C)C (stereo not drawn)	x	x	x	x	x	-1	x
CC(C)NC1(c2ccccc2)CCCCC1	x	x	x	x	x	0	x
O=C(CCN1CCOCC1)NCC(=O)Nc1ccc(Br)cc1C(=O)c1ccccc1	-1	3	7.8*	-38	3	-1	x	MsrA activ conf=2
Fc1ccccc1CNCCc1c[nH]c2ccccc12	-2	9	1	-88	25*	-1	x	MOR-DOR ag-2=2;HTR5A ag conf=39*
CCOC(=O)[C@]12Cc3cc(C)ccc3[C@H]1N(C1CCCCC1)C(=O)c1cc(OC)ccc12	x	x	-1	x	x	1	x
ClCCN(CCCl)c1ccc(C2=NCCc3ccccc32)cc1	1	-7	0	1	0	0	x
O=C(N/N=C/c1c(O)n(CCc2ccccc2)c(=O)[nH]c1=O)c1ccccc1O	-1	4	-6	-14	5	4.9*	4
O=C(/C=C/C=C/c1ccccc1)CC1(O)C(=O)Nc2ccccc21 (stereo not drawn)	0	0	-4	10	3	7.2*	5.6*
O=C(NCCN1CCC2(CC1)C(=O)NCN2c1ccccc1)c1ccccc1C(F)(F)F	x	x	x	x	x	0	x
COC(=O)C1C(c2ccc(F)cc2)CC2CCC1N2C (stereo not drawn)	x	x	x	x	x	-1	x
O=C(NN=Cc1ccc(N(CCCl)CCCl)cc1)C(=O)c1c[nH]c2ccccc12	2	-9	-8	-14	4	6.0*	2
CCCCc1ccc2[nH]cc(CCN)c2c1	5	-31	0	-231	97*	-1	x	MOR-DOR ag-2=-2;HTR5A ag conf=-7
CCN(CC)c1ccc(N=Cc2c(O)n(-c3ccccc3C)c(=O)[nH]c2=O)cc1	3	-18	0	-26	18*	0	x	MOR-DOR ag-2=13;HTR5A ag conf=5
Cc1ccccc1-c1ccc2n1Cc1cnnn1-c1ccccc1-2	2	-11	-4	-5	1	5.5*	0
N#Cc1ncc(N=Cc2ccc(N(CCCl)CCCl)cc2)s1	-2	11	-8	20	-5	5.0*	6.2*
COc1ccc(Cn2c(O)c(/C=N/NC(=O)c3ccccc3O)c(=O)[nH]c2=O)cc1	-2	9	-4	-6	2	6.2*	5.4*
FC(F)(F)c1ccccc1CNCCc1c[nH]c2ccccc12	2	-10	-2	10	-3	-1	x
CCCCC/C(=N/O)c1c(C)[nH]c2ccccc12	6	-32	-2	-40	15*	0	x	MOR-DOR ag-2=4;HTR5A ag conf=2
SMILES	MOR-DOR ag-1	OPRM1-OPRD1 inv	MsrA act	HTR5A inv ctr	HTR5A ag ctr	MsrA inhibitor	MsrA conf	others
O=c1[nH]c(=S)n(C2CC2)c(O)c1C=NCC1CCCO1 (stereo not drawn)	0	3	-7	20	1	6.2*	3
COc1cc2c(c(OC)c1OC)-c1ccc(C(=O)O)cc1[C@@H](NC(C)=O)CC2	-3	17	19*	-30	-6	-1	x	MsrA activ conf=-1
CCOC(=O)[C@]12Cc3cc(C)ccc3[C@H]1N(C(C)C)C(=O)c1ccccc12	x	x	0	x	x	-1	x
CC(C)n1c(O)c(C=NCc2ccccc2)c(=O)[nH]c1=S	-1	6	-5	13	-4	5.2*	2
Clc1cccc(CNCCc2ccc3c(c2)OCO3)c1	2	-11	-2	19	-5	-1	x
CC[n+]1c(-c2ccccc2)c2cc(N)ccc2c2ccc(N)cc21	9	-40	9.2*	12	-3	44*	49*	MsrA activ conf=3
CCOP(=O)(CCP(=O)(OCC)OCC)OCC.C[CH2][Sn]([Cl])([Cl])[CH2]C	-5	22	-9	14	-4	56*	51*
O=C(NCCN1CCC2(CC1)C(=O)NCN2c1ccccc1)C(c1ccccc1)c1ccccc1	x	x	x	x	x	1	x
CC(C)(C)c1cc([N+](=O)[O-])cc(C(C)(C)C)c1O	x	x	x	x	x	22*	18*
COc1ccccc1-n1c(O)c(C=NCc2ccc3c(c2)OCO3)c(=O)[nH]c1=O	-2	13	-3	11	-2	-1	x
Cc1cccc(C)c1-n1nnnc1C(c1cccs1)N1CCC2(CC1)C(=O)NCN2c1ccccc1 (stereo not drawn)	x	x	0	x	x	1	x
O=C(NN=Cc1ccc(N(CCCl)CCCl)cc1Cl)c1cccnc1	-1	6	-3	2	-1	2	x
CCCN(CCC)C1CCc2ccc(O)cc2C1 (stereo not drawn)	2	-9	1	-139	35*	-1	x	MOR-DOR ag-2=31*;HTR5A ag conf=1
ClCCN(CCCl)c1ccc(C=NNc2ncccn2)cc1	-3	16	-10	9	-2	6.2*	7.4*
CCOC(=O)[C@]12Cc3ccccc3[C@H]1N(CCC(=O)OC)C(=O)c1ccccc12	x	x	-9	x	x	2	x
CC(C)n1c(=O)c(C=Nc2ccc(F)cc2)c(O)n(Cc2ccco2)c1=O	-1	5	-2	11	0	5.7*	2
Cc1cc(N(CCCl)CCCl)ccc1C=NNC(=O)c1cccnc1	-4	16	-13	4	-1	5.3*	4
Cc1ccccc1-n1c(O)c(C=Nc2ccc3c(c2)OCO3)c(=O)[nH]c1=O	-1	4	-4	3	-1	4.7*	3
CCCN1CC[C@@H]2c3cc(O)ccc3CC[C@@H]21	1	-5	0	-20	6	1	x
N#C/C(=C\c1ccc(O)cc1)C(=O)O (tested in a mixture with another compound)	-2	13	-2	-13	4	4.7*	2
O=C(N/N=C/c1c(O)n(CCc2ccc(F)cc2)c(=O)[nH]c1=O)c1ccccc1	x	x	4	x	x	0	x
